An excerpt weighted towards active compounds, which were near 11% of everything screened.
AMA1 RON2 block: disrupts binding of P. falciparum AMA1 to RON2; AlphaScreen AMA1-biotinylated RON2 peptide binding; Potency, µM (series often up to 58.2 µM), for the others: at the highest dose activity change, negative = inhibition, most hits filed as inhibitors; 360,000 tested, 0.2% active; AID 720542;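 also: 0% = vehicle wells and -100% = peptide control; nearly all actives have a fitted effect of over 45% in size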
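AMA1 (3D7) with his tag at 25 nM final met compounds first, then biotinylated RON2 peptide at 25 nM; detection used donor plus acceptor beads, 10 µg/mL apiece, read by AlphaScreen after 30 min at room temperature.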
Pf growth 96h: inhibits malaria parasite growth, 96 h. 320,000 tested, 6.9% active. P. falciparum luciferase reporter growth, 96 h. Potency, µM (titrated, usually from 28.7 µM), inactives show at the top dose activity change, negative = inhibition, usual class: inhibitors. AID 504834; also: % is scaled to controls: 0 for no effect and ±100 for the full control effect
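Erythrocytes infected with luciferase-expressing P. falciparum were dispensed at 2% hematocrit and 0.05% parasitemia (final), then incubated with compounds 96 hours at 37 C in 5% CO2. Luminescence after detection reagent addition reported growth.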
Pf growth 48h: inhibits P. falciparum growth in the first generation, 48 h; P. falciparum luciferase growth in erythrocytes, 48 h; AID 504832; Potency, µM (highest dose often 28.7 µM), without a hit: at the highest dose activity change, negative = inhibition, most hits filed as inhibitors; 310,000 tested, 5.9% active; also: % is scaled to controls: 0 for no effect and ±100 for the full control effect
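Parasite viability was followed by luminescence of a genomically integrated firefly luciferase. Cultures held 0.1% parasitemia at 2% hematocrit (final), incubated under 5% CO2 at 37 C.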
NS1 inh: inhibitors of influenza NS1 protein function; 270,000 tested, 0.4% active; Potency, µM (series often up to 46.1 µM), for inactives: at the top dose activity, positive = more growth; calls by dose curve; also: actives are rising curves; nearly all actives have a fitted effect of over 50% in size
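Compounds were scored for reversing the slow growth caused by influenza A NS1 in S. cerevisiae, measured by optical density at 600 nm. Assay medium contained 2% galactose at pH 6.0; NS1-free yeast of the same strain were the positive control.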
Sm TGR inh: blocks Schistosoma mansoni thioredoxin glutathione reductase; Q962Y6; purified TGR, DTNB reduction, TNB absorbance 405 nm; Potency, µM (series often up to 114 µM), inactives show at the highest dose activity change, negative = inhibition, usual class: inhibitors; 360,000 tested, 3% active; AID 485364; also: % is scaled to controls: 0 for no effect and ±100 for the full control effect; nearly all actives have a fitted effect of over 60% in size
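TGR 20 nM + NADPH 100 uM (dispensed conc.), cpd preinc 15 min RT; start with NADPH (500 uM addition) then DTNB (15 mM addition). Kinetic TNB absorbance, 405 nm filter. Four-parameter Hill fit across titration.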
Active calls of the source: *; ? = inconclusive; nt = no result given; [ ] = another dose, or the depositor's remark. Unless noted, calls follow the shape of the dose curve; as a rule, active = well fitted curve in the direction sought with a large enough effect; inconclusive = small, poorly fitted or top-dose-only effect, or another doubt; inactive = no such curve, though single readings can be large; an effect the other way counts as inactive or inconclusive. Potency is read from the fitted curve at half-maximal effect.

SMILES | AMA1 RON2 block | Pf growth 96h | Pf growth 48h | NS1 inh | Sm TGR inh
COC(=O)[C@H](CCSC)NC(=O)[C@@H](Cc1cnc[nH]1)NC(=O)OCc1ccccc1 | 68% | 7% | 4%[0.00184 µM] | 1% | 7%
CN(C)C(CNc1nnnn1-c1ccccc1)c1ccco1 (stereo not given) | 4% | 9%[5.75 µM] | -2% | ? | 45µM*
Brc1ccc(CNc2nc3ccccc3n2CCN2CCCCC2)cc1 | -7% | 13µM* | ? | 0% | 11%
COC(=O)CSC1=C(C#N)C(c2ccccc2)CC(=O)N1 (stereo not given) | 5% | 9.3µM* | 16% | 1% | 7%
COc1ccccc1CNC(=O)CSc1ccsc1[N+](=O)[O-] | 7% | -4% | 90% | nt | -27%
Cc1ccc(N(CCC#N)C(=O)CCl)cc1C | -5% | ? | 9.3µM* | -11% | 18µM*
CC(=O)Nc1cccc(NC(=O)c2ccc3c(c2)CCN3S(=O)(=O)c2ccccc2)c1 | -11% | ? | ? | 6% | -1%
CSc1ccc(CCNC(=O)CCc2c(C)nc3c(c(C)nn3-c3ccc(C)c(C)c3)c2C)cc1 | nt | nt | nt | nt | 10%
O=C(CSc1nnc(-c2cccs2)o1)Nc1cccc(S(=O)(=O)N2CCCCC2)c1 | 0% | 15µM* | ? | 2% | -2%
COc1ccc(-c2c[n+]3c(n2-c2ccccc2)SCC3)cc1OC | -6% | ? | 1.3µM* | nt | -15%
CC(C)Cn1c(SC(C)C(=O)Nc2ccc3c(c2)OCCO3)nc2ccccc2c1=O (stereo not given) | -11% | nt | ? | 8% | -1%
CN1CCC[C@H](C(=O)OCC(=O)[C@]2(O)CC[C@@H]3[C@H]4CCC5=CC(=O)CC[C@@]5(C)[C@H]4[C@@H](O)C[C@]32C)C1 | nt | nt | nt | -6% | nt
NC(N)=NCc1cccc(I)c1 | 2% | 11µM* | ? | 5% | 1%
CCOC(=O)CN1C(=O)CC(c2ccc([N+](=O)[O-])cc2)C1=O (stereo not given) | -11% | 7.4µM* | 19% | 26% | -1%
O=C(CSc1ccccc1Cl)N1CCOCC1 | 34% | 22% | 11%[0.00184 µM] | -3% | -1%
CCCCOc1ccc(CCN)cc1Cl | -29% | 31% | 5% | 5% | -2%
COc1ccc(CN2CCC(CO)(CCOc3ccccc3)CC2)cc1C | -5% | 4% | 10µM* | 1% | 17%
COc1ccc(CNC(=O)C2CCCCN2S(=O)(=O)c2ccc(F)cc2)cc1 (stereo not given) | nt | nt | nt | nt | -4%
CCOCCCNCc1ccc(OCCC(C)C)c(OC)c1 | -5% | 37% | -19% | nt | 6%
CN(Cc1ccccc1)C(=O)c1ccc(CSc2nc3cccnc3n2Cc2ccccc2F)cc1 | nt | nt | nt | nt | 9%
Cc1nc(NC(=O)c2ccccc2)sc1C1(C)CC(c2c(Cl)cccc2Cl)=NO1 (stereo not given) | 27% | ? | 13µM* | 9% | 32µM*
O=C(CC1SC(=Nc2cccc3ccccc23)N(Cc2ccccn2)C1=O)Nc1ccccc1Br (stereo not given) | -1% | 8.3µM* | 9.3µM* | 18% | -1%
CCCCN1C(=O)CC(Sc2ncccc2C(=O)O)C1=O (stereo not given) | 17% | 20% | -8% | 5% | nt
Nc1c(C(=O)NCc2ccco2)sc2nc3c(cc12)C(=O)CCC3 | -7% | ? | 8% | 10% | 8.9µM*
Cc1ccc(CNC(=O)c2c3c(nc4ccccc24)C(=O)N(C2CCCCC2)C3)cc1 | nt | nt | nt | nt | 4%
SMILES | AMA1 RON2 block | Pf growth 96h | Pf growth 48h | NS1 inh | Sm TGR inh
CCOC(=O)c1c(C)[nH]c(C2=NNC(=Nc3ccccc3OC)SC2)c1C | 28% | ? | ? | ? | -2%
Cc1ccc2oc(-c3cccc(NC(=O)C4CCCO4)c3)nc2c1 (stereo not given) | 20% | 10µM* | 225% | -46% | 8%
COC(=O)c1ccccc1NC(=O)CCCn1nc(C)c2c(C)n(-c3ccccc3)nc2c1=O | 0% | 15µM* | ? | 25% | 8%
COc1ccc(-c2c3c(cc4ncn(Cc5ccccc5)c24)COC3=O)cc1 | -2% | 1% | ? | nt | 32µM*
CCOC(=O)C1=C(O)/C(=C\c2cc(C)n(-c3ccc(F)cc3)c2C)N=C1C | 4% | 53% | ? | nt | 14µM*
CC(=O)NCc1ccc(-c2csc(NC(=O)CCc3nc4ccccc4c(=O)[nH]3)n2)s1 | 0% | nt | nt | nt | nt
COc1ccc(-c2cc(C(=O)N/N=C/c3sccc3C)c3ccccc3n2)c(OC)c1 | 0% | 12µM* | nt | -45% | 4%
O=C(Nc1ccc(SC(F)F)cc1)c1cc(-c2ccncc2)nc2ccccc12 | 0% | 5.2µM* | ? | nt | -2%
COc1ccccc1N1CCN(C(=O)c2cc(-c3ccco3)on2)CC1 | -13% | ? | nt | -20% | 56µM*
Cc1ccc(C)c(SCC(=O)Nc2ccc(C)c(S(=O)(=O)N3CCOCC3)c2)c1 | -6% | ? | ? | nt | 45µM*
CC(=O)Nc1nc2ccccc2n1CCOc1ccccc1Cl | 24% | 12% | 3.7µM* | 4% | 4%
Cc1c(C(=O)Nc2ccc3c(c2)OCO3)sc2nc(-c3ccccc3)cn12 | 0% | ? | 13µM* | 1% | 1%
CN(C)[C@H]1C(=O)C(C(=O)NCN2CCCC2)=C(O)[C@]2(O)C(=O)C3=C(O)c4c(O)cccc4[C@@](C)(O)[C@H]3C[C@@H]12 | nt | 4%[12.8 µM] | -6%[12.8 µM] | nt | nt
Fc1ccc(Nc2ncnc3ccccc23)cc1 | -5% | 9% | 24% | -45% | 1%
CCN(CC)C(=O)/C=C/c1ccccc1 | -5% | 80% | 81% | nt | 0%
COc1cc(OC)cc(C(=O)Nc2ccc3nc(N4CCCCC4)cc(C)c3c2)c1 | nt | nt | nt | nt | 3%
O=C(NC(=S)Nc1ccccc1O)c1ccc(-c2ccc(Cl)cc2)o1 | 61% | 0% | 7% | -47% | -33%
O=c1cc(CO)oc(C(Nc2ccccn2)c2ccccc2F)c1O (stereo not given) | -28% | nt | nt | nt | nt
C/C=C\C=C\C(=O)Nc1cccc(C2=NOC3(C2)C[C@H](C(N)=O)N(C(=O)c2ccccc2C(=O)c2ccccc2)C3)c1 (stereo not given in full) | -5% | ? | ? | -5% | 3.2µM*
COc1cc2c(cc1OC)CN(C(=O)c1ccc([N+](=O)[O-])o1)CC2 | -3% | 4.1µM* | ? | -88% | 28µM*
Cc1ccc(Nc2nnc(SCC(=O)NC3CC3)s2)cc1 | -5% | ? | ? | nt | -3%
COc1ccc(CCNC(=S)N2CCN(S(=O)(=O)c3ccc(C)cc3)CC2)cc1 | -2% | 2.6µM* | 2.9µM* | nt | -1%
C=CCN(CC=C)C(=S)Nc1ccc2nsnc2c1 | 5% | ? | 8.3µM* | nt | ?
Cc1ccc(-c2nnn(CC(=O)N(Cc3cccs3)C(C(=O)NC(C)(C)C)c3ccco3)n2)o1 (stereo not given) | 5% | nt | 0% | -31% | ?
